Sampled rows, rich in hits. Any-hit rate of the full collection: about 1.9%.
PP5 inh: PP5 (human) phosphatase inhibition | P53041 | purified PP5c, OMFP substrate fluorescence | inhibition, % at 6.7 µM | 0.18% of 320,000 active;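 active means inhibition above the campaign's mean inhibition across all tested compounds plus 3 SD, cut at about 9.5% in these data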;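 further: 0% = DMSO only and 100% = 100 µM cantharidin control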
H9c2 protect: modulators protecting cardiomyocytes from myocardial damage; H9c2 cardiomyocytes, H2O2 injury protection, ATPLite, 2 h; 0.63% of 360,000 active; protection from H2O2 cell death, % at 20 µM; AID 588492;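 active means compounds giving at least 50% protection of heart cells from peroxide-induced death in the single-dose screen, raw or plate-pattern-corrected value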;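 further: 0% = DMSO wells with peroxide and 100% = DMSO wells without peroxide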
PP1 inh: PP1-alpha (human) inhibition in PP5 counter-screen. P62136. purified PP1alpha, OMFP fluorescence. inhibition, % at 6.7 µM. 0.9% of 320,000 active. AID 2235;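 active means inhibition above the mean inhibition of all tested compounds plus 3 SD, computed separately for each screening campaign, cut at about 15% in these data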
ATG4B inhibitor: ATG4B (human) cysteine protease inhibition | AID 504462 | Q9Y4P1 | 0.51% of 340,000 active | ATG4B cleavage of LC3-PLA2, NBD-HPC fluorescence, 1 h | inhibition, % at 8.33 µM; in the data active means inhibition above about 40%
Target sequence (Q9Y4P1 whole entry, looked up): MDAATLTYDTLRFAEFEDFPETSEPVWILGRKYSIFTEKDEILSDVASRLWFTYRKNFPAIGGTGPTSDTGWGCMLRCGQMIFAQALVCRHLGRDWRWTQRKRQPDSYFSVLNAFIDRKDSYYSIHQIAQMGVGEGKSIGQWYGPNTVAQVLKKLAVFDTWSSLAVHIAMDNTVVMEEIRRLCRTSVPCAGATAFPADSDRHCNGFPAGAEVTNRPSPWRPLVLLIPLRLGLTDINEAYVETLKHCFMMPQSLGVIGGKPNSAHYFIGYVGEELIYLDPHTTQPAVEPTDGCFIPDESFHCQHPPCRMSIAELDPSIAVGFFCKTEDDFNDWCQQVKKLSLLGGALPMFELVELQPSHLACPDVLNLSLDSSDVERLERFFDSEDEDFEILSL
* = called active by the depositor; x = no result given; ! = repeats disagree.

SMILES	PP5 inh	H9c2 protect	PP1 inh	ATG4B inhibitor
Cc1[nH]c(-c2ccccn2)nc(=S)c1Cl	0	59*	1	-5
Cc1ccc(S(=O)(=O)NCC(=O)N(c2ccccc2)C(C(=O)NCc2ccccc2)c2ccco2)cc1 (centres undefined)	3	58*	2	-1
Cc1ccc(N2C(=O)CS/C2=C(\C(Cl)=C(Cl)Cl)[N+](=O)[O-])cc1	0	69*	2	15
O=S(=O)(Nc1ccc(N2CCOCC2)cc1)c1ccc(F)cc1F	-1	0	-1	-13
COc1ccc(N2CCN(C(=O)c3ccc4c(c3)NC(=O)C(CSCc3ccc(C)cc3)N4)CC2)cc1 (centres undefined)	0	x	19*	x
COCCNC(=O)C1(C)CCCN(C(=O)c2ccc(OC)cc2OC)C1 (centres undefined)	x	0	x	x
Cn1c(=O)cc(OCC(=O)NCCCN2CCN(c3cccc(Cl)c3)CC2)c2ccccc21	2	64*	0	-10
O=C(Cn1[nH]c(=O)c2ccccc2c1=O)NNC(=O)c1ccccc1	-1	62*	-5	4
CC(OC(=O)c1cccc(S(=O)(=O)N(C)C)c1)C(=O)NCc1ccc2c(c1)OCO2 (centres undefined)	-1	-3	-5	-4
CCCCS(=O)(=O)N1CCN(S(=O)(=O)c2cccs2)CC1	-1	1	-1	1
CC1(c2nnc(Cc3ccccc3)o2)CC(c2ccc([N+](=O)[O-])cc2)=NO1 (centres undefined)	-6	0	8	-7
C=CCN1C(=O)/C(=C/c2ccc(O)c(OC)c2)S/C1=N/c1nccs1	2	51*	-5	-1
CN(CC(=O)Nc1ccc(Cl)cc1F)C1CCS(=O)(=O)C1 (centres undefined)	-3	-2	-4	-58
CCN(C(=O)COC(=O)CN(C)S(=O)(=O)c1ccc(NC(C)=O)cc1)C1CCS(=O)(=O)C1 (centres undefined)	-1	6	-2	5
COC(=O)c1c(NC(=O)c2nc3ccccc3s2)sc2c1CCN(C(C)=O)C2	3	58*	4	-18
O=C(O)c1ccc(CSc2nc(-c3ccccc3)cc(C(F)(F)F)n2)cc1	1	8	5	6
Clc1cccc(-c2sc(Nc3ccccc3)n[n+]2-c2ccccc2)c1Cl	2	4	1	6
O=C(OCC(=O)N1CCc2ccccc21)c1n[nH]c(=O)c2ccccc12	3	73*	2	2
Oc1cc2c(c(Cl)c1O)CCNCC2c1ccccc1 (centres undefined)	-1	68*	0	-4
COc1cc(OC)cc(C(=O)NCC(=O)OCC(=O)Nc2ccc(C)c(S(=O)(=O)N3CCOCC3)c2)c1	x	2	x	-6
CN(C)C(=O)c1cnc(-c2ccccc2)nc1-c1ccccc1	0	4	-3	-7
CC(C)Oc1ccc(S(=O)(=O)N2CCCCC2)cc1NC(=O)C1CSC2(C)CCC(=O)N12 (centres undefined)	1	3	2	-10
COCc1cc(C)nc(OCC(=O)N/N=C/c2ccc(O)cc2O)c1C#N	4	52*	1	8
Brc1cc2c(cc1/C=N/Nc1nc(N3CCCC3)nc(N3CCOCC3)n1)OCO2	1	63*	-4	-17
Nc1cc(S(=O)(=O)C(F)(F)F)ccc1C(=O)O	0	6	2	8
SMILES	PP5 inh	H9c2 protect	PP1 inh	ATG4B inhibitor
CCOCCc1nnc(NC(=O)CCC2CCCCC2)s1	0	-1	0	-3
Cc1cc(NC(=O)CCC(=O)N(CCC(C)C)C(C(=O)NCC2CCCO2)c2ccccc2C)no1 (centres undefined)	1	0	-4	-13
Cc1ccc(-n2nc3c(c2NC(=O)/C=C\c2ccc4c(c2)OCO4)CSC3)c(C)c1	1	-2	14	-11
N#CC1(NC(=O)COC(=O)c2ccc(-c3ccc(O)cc3)cc2)CCCCC1	2	-18	16*	-16
COc1ccc(NC(=S)N2CCN(S(=O)(=O)c3ccccc3)CC2)cc1OC	x	4	x	-1
COc1ccc(N2CCN(C(=O)c3ccc4c(c3)NC(=O)C(CSCc3c(F)cccc3Cl)N4)CC2)cc1 (centres undefined)	1	x	25*	x
COc1ccc(S(=O)(=O)Nc2ccccc2C(=O)Nc2nc(-c3ccc(F)cc3)cs2)cc1OC	4	-28	11	20
O=C(NNc1ccccc1[N+](=O)[O-])Nc1cccc(Cl)c1	1	-2	2	-5
Cc1ccc(CNC(=O)CCc2nc3ccccc3c(=O)[nH]2)cc1	3	51*	-1	3
CCOC(=O)C1CCN(C(c2cc3c(C)ccc(C)c3[nH]c2=O)c2nnnn2C2CCCCC2)CC1 (centres undefined)	2	57*	5	7
O=C(Cn1[nH]c(=O)c2ccccc2c1=O)NC1CCN(Cc2ccccc2)CC1	-1	70*	-5	-10
CC(=O)NCc1ccc(-c2csc(NC(=O)CCc3nc4ccccc4c(=O)[nH]3)n2)s1	x	90*	x	-3
Oc1ccc(C2CNCCc3c2cc(O)c(O)c3Cl)cc1 (centres undefined)	2	58*!	3	8
CCN(CC)CCn1c2c(c(SCC(=O)Nc3cccc(C(C)=O)c3)nc1=O)CCCC2	x	75*	x	7
Cc1cc(C(=O)CN2c3cccc4cccc(c34)S2(=O)=O)c(C)n1C	-1	14	-2	-3
O=C(CSc1nc2ccccc2o1)NCC(=O)c1ccccc1	0	10	3	11
COc1ccc(O)c(C(=O)c2cnn(C(=O)c3cccc(N(C)C)c3)c2)c1	x	-18	x	-6
COC(=O)Sc1nc(N2CCOCC2)c2c(c1C#N)CC(C)(C)OC2	1	55*	-2	-1
CCOC(=O)c1nc(Nc2ccc(C(C)=O)cc2)c2ccccc2n1	2	82*	-2	-9
COc1ccc(-c2cc(=O)c3ccccc3[nH]2)cc1	-1	56*	-1	-4
O=C(c1cc2sccc2n1Cc1ccc(F)cc1)N1CCN(c2nc3ccccc3s2)CC1	3	-29	17*	-15
N#CC(c1nc2ccccc2nc1N1CCCC1)S(=O)(=O)c1cccs1 (centres undefined)	-4	59*	4	-2
CCOc1ccccc1NC(=O)NNS(=O)(=O)c1cc(OC)ccc1OC	0	0	1	-5
Cc1csc(SCc2nc3scc(-c4ccccc4)c3c(=O)[nH]2)n1	-2	-1	0	-14
Cc1ccc(/C=N/Nc2cn[nH]c(=O)n2)o1	-1	-10	-3	-12
Cc1ccc(S(=O)(=O)N2C[C@H]3[C@H]4C(=O)N(c5ccccc5)C(=O)[C@H]4C[C@H](OC(=O)NC4CCCC4)[C@@]3(O)C2)cc1	x	3	x	x
O=C(N/N=C/c1ccc(OC(=O)c2ccccc2Cl)cc1)c1cc(O)cc(O)c1	x	54*	x	11
CCN(CC(=O)Nc1ccc(OC)cc1)C(=O)CCc1nc2ccccc2c(=O)[nH]1	-2	90*	-2	7
O=S1(=O)CCC(N=Cc2cc(Br)ccc2O)C1 (centres undefined)	-1	70*	-2	14
